YB-1 expr inh – YB-1 expression inhibition | U2OS, qRT-PCR YB-1 vs CDIP delta delta Cp, 16 h; active compounds read high; zero = DMSO, each unit about twofold | delta delta Cp (YB-1 minus CDIP) (test concentration not listed) | 30,000 compounds, 0.37% hits | AID 434959;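 active means delta delta Cp rounded down to an integer at or above 3, about 3 SD of DMSO wells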;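 further: higher means less YB-1 transcript or more CDIP transcript relative to DMSO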
U2OS ROS induce – inducers of reactive oxygen species in cancer cells; U2OS ROS induction, H2DCF-DA fluorescence; ROS induction (% of piperlongumine), % at 10 µM; 46,000 compounds, 2% hits; AID 624156; in the data active means ROS induction above about 79%, passing the limit was not always enough;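 further: 0% = DMSO vehicle median and 100% = reference compound median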
The depositor's hits bear a star; . = no result given. Most compounds without a hit are left out; they make up all but 2.1% or so of the library.

SMILES	YB-1 expr inh	U2OS ROS induce
O=C(CCCN1CCC2(CC1)C(=O)NCN2c1ccccc1)c1ccc(F)cc1	0.12	98*
C[C@@H]1O[C@@H](OC2CCC3(C)C4CCC5(C)C(C6=CC(=O)OC6)CCC5(O)C4CC[C@H]3C2)[C@H](O)[C@H](O)[C@H]1O (some centres not stated)	2.1	8
CCC(C)[C@H]1O[C@]2(C=C[C@@H]1C)C[C@@H]1C[C@@H](C/C=C(\C)[C@@H](OC3C[C@H](OC)C(O[C@H]4C[C@H](OC)[C@@H](O)[C@H](C)O4)[C@H](C)O3)[C@@H](C)/C=C/C=C3\CO[C@@H]4[C@H](O)C(C)=C[C@@H](C(=O)O1)[C@]34O)O2 (some centres not stated)	0.19	36
COC(=O)C1=COC(C)C2CN3CCc4c([nH]c5cc(OC)ccc45)C3CC12 (configuration not stated)	-0.05	103*
O=C1NC(=O)C(=C/C=C/c2ccccc2)C(=O)N1	0.17	-7
C=CC(C)(C)[C@]12C=C(OC)C(=O)N3/C(=C/c4cnc[nH]4)C(=O)N[C@@]31N(OC)c1ccccc12	-0.079	-8
COc1ccc(Cl)cc1NC1=NCC(C)S1 (configuration not stated)	10*	-8
CO[C@H]1[C@H](O)[C@H](O[C@H]2CC[C@]3(C)C4CC[C@]5(C)[C@H](C6=CC(=O)OC6)CC[C@]5(O)C4CC[C@@H]3C2)O[C@@H](C)[C@@H]1O (some centres not stated)	-0.012	2
CO[C@H]1[C@H](O)[C@H](O[C@H]2CC[C@]3(C)C4CC[C@]5(C)[C@H](C6=CC(=O)OC6)CC[C@]5(O)C4CC[C@@H]3C2)O[C@@H](C)[C@@H]1O[C@@H]1O[C@H](CO[C@@H]2O[C@H](CO)[C@@H](O)[C@H](O)[C@H]2O)[C@@H](O)[C@H](O)[C@H]1O (some centres not stated)	-0.089	6
O=C(NC1CN2CCC1CC2)c1cccc(Cl)c1 (configuration not stated)	-0.59	88*
CC(/C=C/[C@@]1(C)[C@H](C)CCC(=O)[C@@H]1C)=C\Cc1c(O)c(Cl)c(C)c(C=O)c1O	0.46	-5
CC[C@]12C=CCN3CC[C@@]4(c5ccc(OC)cc5N(C)[C@H]4[C@@](O)(C(=O)OC)[C@@H]1OC(C)=O)[C@@H]32	-0.11	117*
COC1CC(OC2C(C)OC(OC3C(C)OC(OC4C(C)OC(O[C@H]5CC[C@@]6(C)C(=CC[C@]7(O)C6CC(OC(=O)c6ccccc6)[C@@]6(C)[C@]7(O)CC[C@@]6(O)C(C)=O)C5)CC4OC)CC3OC)CC2OC)OC(C)C1O (some centres not stated)	0.22	20
O=C(CCNS(=O)(=O)c1ccccc1)Nc1ccc(Br)cc1C(=O)c1ccccc1	.	-3
CN(CC(=O)Nc1ccc(Cl)cc1C(=O)c1ccccc1)S(=O)(=O)c1ccc(Cl)cc1	.	6
C[C@]12CC[C@H](O)C[C@H]1CC[C@@H]1[C@@H]2CC[C@]2(C)[C@@H](c3ccc(=O)oc3)CC[C@]12O	-0.034	-6
CCC(C)(O)C(=O)O[C@H]1C(=O)O[C@@H]2C[C@H]3C(C)=CC(=O)[C@@H](O)[C@]3(C)[C@H]3[C@@]4(O)OC[C@]32[C@@H]1[C@@H](C)[C@H]4O (some centres not stated)	0.74	64
C=C1[C@@H](C)[C@H]2[C@H](Cc3ccccc3)NC(=O)[C@]23[C@H](OC(C)=O)C=C[C@](C)(O)C(=O)[C@@H](C)C/C=C/[C@H]3[C@@H]1O	-0.099	23
C[C@H]1OC(O[C@H]2[C@@H](O)CC(O[C@H]3[C@@H](O)C[C@H](O[C@H]4CC[C@]5(C)C6CC[C@]7(C)[C@@H](C8=CC(=O)OC8)[C@@H](O)C[C@]7(O)[C@@H]6CC[C@@H]5C4)O[C@@H]3C)O[C@@H]2C)C[C@H](O)C1O (some centres not stated)	0.24	3
CC(=O)NCC1CCCN2CCCCC12 (configuration not stated)	.	-7
CC(C)c1cc2c(cc1O)[C@@]1(C)C[C@@H](O)CC(C)(C)C1CC2 (some centres not stated)	4.5*	5
Fc1ccc(C(OCCN2CCN(CCCc3ccccc3)CC2)c2ccc(F)cc2)cc1	0.82	2
O=C1NC(=O)N(c2ccccc2)C(=O)/C1=C/c1ccco1	-0.12	83*
O=C1CC=C2C3CC4N(CCC45c4ccccc4N1C25)C/C3=C/CO (configuration not stated)	10*	-1

Assay outcomes deposited in PubChem BioAssay by Broad Institute.
